Assay outcomes from PubChem BioAssay.
Most compounds without a hit are left out; they make up all but 3.3% or so of the library.
NS1 function inh: inhibitors of influenza NS1 protein function. Potency, µM (top dose mostly 46.1 µM). actives 0.4% (n = 270,000). AID 2326; calls by dose curve; note: actives are rising curves; nearly all actives have a fitted effect of over 50% in size
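A cell-based growth assay was used: compounds that relieve NS1-induced slow growth of budding yeast raise OD600. Assay medium was yeast nitrogen base with ammonium sulphate and -URA supplement, pH 6.0, with 2% galactose.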
LmPK inhibitor: LmPK (Leishmania mexicana) enzyme inhibition. Q27686. purified LmPK, Kinase-Glo ATP luminescence, 1 h. Potency, µM (doses to about 57.5 µM), actives largely listed as inhibitors. actives 0.37% (n = 290,000). AID 1721
Target sequence (Q27686 whole entry, looked up): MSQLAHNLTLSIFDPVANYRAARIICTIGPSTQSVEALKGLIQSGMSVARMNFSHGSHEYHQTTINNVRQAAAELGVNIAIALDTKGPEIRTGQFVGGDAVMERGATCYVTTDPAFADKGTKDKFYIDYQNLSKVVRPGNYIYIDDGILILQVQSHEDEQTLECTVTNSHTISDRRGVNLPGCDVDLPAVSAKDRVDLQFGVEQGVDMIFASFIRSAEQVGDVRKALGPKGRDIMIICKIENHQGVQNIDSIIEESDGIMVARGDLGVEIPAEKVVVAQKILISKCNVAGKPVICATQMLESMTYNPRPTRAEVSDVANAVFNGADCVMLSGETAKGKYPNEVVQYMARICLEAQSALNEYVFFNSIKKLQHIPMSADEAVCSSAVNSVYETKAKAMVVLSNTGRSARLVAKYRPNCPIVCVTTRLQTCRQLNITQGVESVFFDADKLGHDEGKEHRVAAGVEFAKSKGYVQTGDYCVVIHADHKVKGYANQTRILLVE
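Pyruvate kinase activity monitored as ATP production (luciferase luminescence). Conditions: 0.1 nM enzyme, 0.5 mM PEP, 0.1 mM ADP, 1 h, RT; normalized against uninhibited and no-enzyme wells.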
Tb PYK inh: inhibitors of Trypanosoma brucei pyruvate kinase | actives 0.12% (n = 410,000) | AID 624173 | TbPYK enzyme, Kinase-Glo Plus ATP luminescence, 45 min | Q57TT1 | Potency, µM (top dose mostly 76.8 µM), most hits filed as inhibitors; note: nearly all actives have a fitted effect of over 50% in size
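Screened from lowest to highest concentration, compounds were pinned into TbPYK/substrate mixtures, and ADP (130 uM final) was added. Plates sat at room temperature for 45 min prior to Kinase-Glo Plus detection by luminescence.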
Sm TGR block: blocks Schistosoma mansoni thioredoxin glutathione reductase; Q962Y6; purified TGR, DTNB reduction, TNB absorbance 405 nm; Potency, µM (titrated, usually from 114 µM), actives largely listed as inhibitors; actives 3% (n = 360,000); AID 485364; note: nearly all actives have a fitted effect of over 60% in size
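First, TGR (20 nM dispensed) and NADPH were mixed with compound. Second, a 15 min room-temperature incubation followed. Third, further NADPH and then DTNB were added to start the reaction. Finally, TNB absorbance was monitored kinetically.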
SARS PLpro yeast: blocks SARS-CoV papain-like protease in a yeast assay | S. cerevisiae expressing SARS-CoV PLpro, growth rescue | AID 485353 | actives 0.19% (n = 330,000) | Potency, µM (series often up to 32.9 µM), most hits filed as activators; calls by dose curve; note: nearly all actives have a fitted effect of over 55% in size
RE007 growth inh: less growth of the S. pombe RE007 Vpr strain; S. pombe RE007 Vpr strain, BacTiter-Glo ATP luminescence, 24 h; Potency, µM (titrated, usually from 92.2 µM), actives largely listed as inhibitors; actives 0.21% (n = 360,000); AID 651644; active = well fitted falling curve with a large enough effect; inconclusive = small, poorly fitted or top-dose-only effect; inactive = no such curve, though single readings can be large or run the other way; note: nearly all actives have a fitted effect of over 50% in size
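Fission yeast strain RE007, carrying one chromosomally integrated HIV-1 vpr copy, was seeded at OD 0.01 in PMG+AL medium with 23 nL pinned compound. After 24 h at 30 °C and 99% humidity, viability was read by BacTiter-Glo luminescence.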
A number is an active result; 0 = inactive; ? = inconclusive; - = no result given; [ ] = another dose, or the depositor's remark. Unless noted, calls come from the whole dose curve; as a rule, active = well fitted curve in the direction sought with a large enough effect; inconclusive = small, poorly fitted or top-dose-only effect, or another doubt; inactive = no such curve, though single readings can be large; an effect the other way counts as inactive or inconclusive.

SMILES	NS1 function inh	LmPK inhibitor	Tb PYK inh	Sm TGR block	SARS PLpro yeast	RE007 growth inh
O=C(C1CCN(C2CC(=O)N(c3cccc(Cl)c3)C2=O)CC1)N1CCCCCC1 (stereo not drawn)	0	0	0	14µM	0	7.1µM
CCCn1c(SCC(=O)NC(=O)NCc2ccco2)n[nH]c1=O	0	0	-	39.8µM	0	-
CCc1ccc(C(=O)c2cn(CC(=O)Nc3cc(F)ccc3F)c3nc(C)ccc3c2=O)cc1	-	-	0	0	-	-
CC(C)(C)OC(=O)CN1C(=O)S/C(=C\c2ccc(-c3cccc(C(=O)O)c3)o2)C1=O	0	0	-	0	0	-
COc1cc([C@@H]2OC[C@@H]3[C@H]2CO[C@@H]3c2ccc3c(c2)OCO3)ccc1O	-	-	0	-	0	0
CCOC(=O)c1c(C)[nH]c(C)c1C(=O)COC(=O)/C=C/c1ccco1	-	-	0	32µM	0	0
Cc1c(C(=O)N2CCOCC2)sc(NC(=O)c2ccc([N+](=O)[O-])cc2)c1C#N	0	0	0	0	0	0
COCCc1nn2c(=O)cc(COC(=O)c3ccc(Br)cc3)nc2s1	-	-	0	89µM	-	-
COc1cccc(N2C(=O)CC(N3CCC(C(N)=O)(N4CCCCC4)CC3)C2=O)c1 (stereo not drawn)	0	0	0	18µM	0	0
CCc1ccc(CNC(=O)C2CCCN(c3nn4cc(-c5ccc(F)cc5)nc4s3)C2)cc1 (stereo not drawn)	-	-	0[15.4 µM]	0	-	-
COc1cc2c(cc1OC)CN(C(=O)c1ccco1)CC2	-	0	0	?	0	0
Cc1cc(C)c(NC(=O)Cn2c(=O)n(CCCCC(=O)NCc3ccccc3Cl)c(=O)c3ccccc32)c(C)c1	-	-	0	0	-	-
COc1ccc(OC)c(NC(=O)c2c(NCc3ccc(C)o3)sc3c2CCC(C)C3)c1 (stereo not drawn)	-	-	?	40µM	-	-
CN(Cc1ccc(Cl)s1)C(=O)CCl	-	0	0	2.8µM	0	0
COC(=O)c1ccsc1NC(=O)CCS(=O)(=O)c1ccc(Cl)cc1	-	-	0	?	-	0
O=C(NC1CCCCC1)C1COc2ccccc2O1 (stereo not drawn)	-	-	0	28µM	0	0
Cc1ccc(C)c(S(=O)(=O)c2nnn3c2nc(Nc2ccc(F)c(Cl)c2)c2sccc23)c1	-	-	0	0	-	-
Cc1ccc(-c2noc(CNC(=O)c3ccc(Br)o3)n2)cc1	-	-	0	0	-	-
CCCCCOC(=O)Nc1nc(=O)n(C2O[C@H](C)[C@@H](O)[C@@H]2O)cc1F (stereo partly drawn)	-	-	0	-	-	-
Cc1nn(CC(=O)Nc2ccc(C(C)C)cc2)c(=O)c2c(C)n(-c3ccc(Cl)cc3)nc12	-	-	0	0	-	-
CC(CC(=O)NCc1ccc(Cl)cc1Cl)CC1=NS(=O)(=O)c2ccccc2N1 (stereo not drawn)	-	-	0	0	-	-
C#CCNC(=O)C1=C[C@@H](C2CCCCC2)C[C@@H](OCCCCO)O1	0	0	0	13µM	0	0
COc1ccc(S(=O)(=O)NCC(c2ccco2)S(=O)(=O)c2cccs2)cc1OC (stereo not drawn)	-	-	0	0.28µM	-	-
O=C(O)c1[nH]c2ccccc2c1C(c1cc(Br)ccc1O)c1c(C(=O)O)[nH]c2ccccc12	0	0	0	0	0	0
CCc1nc(Nc2ccc(F)c(Cl)c2)c2c3c(sc2n1)CCCC3	-	-	0	0	-	-
SMILES	NS1 function inh	LmPK inhibitor	Tb PYK inh	Sm TGR block	SARS PLpro yeast	RE007 growth inh
COc1ccc(-n2nnnc2S(=O)(=O)CC(=O)N2CCCCC2)cc1	0	0	0	10µM	0	0
Cc1cc(C)c(NC(=O)c2cc(CN3CCOCC3)on2)c(C)c1	-	-	0	0	-	-
O=C(C1CCCN(C2CC(=O)N(c3ccc(Cl)cc3)C2=O)C1)N1CCCC1 (stereo not drawn)	0	0	0	40µM	0	5.6µM
Cc1cn2c(=O)cc(COc3ccc(NC(=O)c4ccc(C(C)(C)C)cc4)cc3)nc2s1	-	-	0	0	-	-
COc1ccc2oc(C)c(C(=O)c3ccccc3)c2c1	-	-	0	-	-	0
N#Cc1c(SCC(=O)Nc2nccs2)nc2c(c1-c1ccco1)CCCC2	?	0	0	44.7µM	0	0
CCC(/C=C1\Sc2ccc(OC)cc2N1CCO)=C\c1sc2ccc(OC)cc2[n+]1CCO	0	14µM	?	11µM	0	?
Fc1ccc(-n2c(-c3cc(C4CC4)[nH]n3)n[nH]c2=S)cc1Cl	0	11µM	?	0	0	0
COc1cc(Cl)c(S(=O)(=O)NCCc2c(C)[nH]c3c(C)cccc23)cc1Cl	-	-	0	0	-	-
CCOC(=O)C1=C(c2ccccc2)N=c2s/c(=C\c3ccco3)c(=O)n2C1c1cccs1 (stereo not drawn)	0	0	0	?	0	0
Cc1cc(Br)ccc1NC(=O)CNC(=O)Cn1ncc(Cl)c(Cl)c1=O	0	0	0	1.4µM	0	0
O=c1cccccc1NCc1ccccc1	?	0	-	35µM	0	0[3.69 µM]
C#CCNC(=O)C1=C[C@H](C2CCCCC2)C[C@H](OCCCCO)O1	0	0	0	13µM	0	0
COc1ccc(S(=O)(=O)NCC(c2cccs2)S(=O)(=O)c2ccc(C)cc2)cc1F (stereo not drawn)	-	-	0	?	-	-
Cc1cc(C(=O)CCl)c(C)n1CCc1ccc(F)cc1	-	0	0	2.51µM	0	0
O=C1c2oc3ccc(Cl)cc3c(=O)c2C(c2ccccn2)N1CCCN1CCOCC1 (stereo not drawn)	?	0	0	12.6µM	0	0
CCN(CC)CCCN1C(=O)C(=O)/C(=C(/O)c2ccc3c(c2)OCCO3)C1c1ccc(C)o1 (stereo not drawn)	0	0	-	50µM	0	-
O=C(O)C(Cl)(c1ccccc1)c1ccccc1	0	-	-	-	-	-
CCOc1ccc(CNC(=O)CCCn2nc(C)c3sc4ccccc4c3c2=O)cc1	-	-	0	0	-	-
COc1ccc(-c2cn3cc(C)ccc3n2)cc1OC	0	16µM	0	0	0	?
O=C1C(C=Nc2ccccc2O)=C(O)c2ccccc21	0	?	0	0	0	?
O=C(CCn1c(=O)sc2ccccc21)Nc1cccnc1	0	0	0	50.1µM	0	0
Cc1ccc(S(=O)(=O)NCCC(=O)Oc2ccc3ccc(=O)oc3c2)cc1	0	0	0	16µM	0	0
O=C(COC(=O)C1CCN(S(=O)(=O)c2cc([N+](=O)[O-])ccc2Cl)CC1)Nc1ncc(Cl)cc1Cl	0	0	0	40µM	0	0
CC1=C(C(=O)Nc2ccccc2)C(c2ccccc2C)n2nc(SCC(=O)c3ccc(C)cc3)nc2N1 (stereo not drawn)	-	-	0	0	-	-
COc1ccc(F)cc1S(=O)(=O)NCC(c1ccco1)S(=O)(=O)c1cccs1 (stereo not drawn)	-	-	0	0.1µM	-	-
